Screening results as filed in PubChem.
An excerpt weighted towards active compounds, which were near 3.7% of everything screened.
BoNT A protease – blocks Botulinum neurotoxin A light chain protease. multiplex microsphere protease substrate cleavage, flow cytometry. inhibition, % at 10 µM. hit rate 0.17% among 360,000; also: plate controls were buffer without enzyme for full effect and enzyme alone for no effect
Vc quorum ag – inducers of Vibrio cholerae quorum light production without autoinducers. V. cholerae BH1578 lux reporter, luminescence, 6 h. activation, % at 18.7 µM. hit rate 0.16% among 350,000; in the data active = activation mostly above about 9.7%, no sharp cut-off; inconclusive = no clear call, values can overlap the other calls; inactive = mostly below about 3.7%
Anthrax LF prot – blocks Bacillus anthracis lethal factor protease. multiplex microsphere protease cleavage assay, LF. inhibition, % at 10 µM. AID 588501. P15917. hit rate 0.12% among 360,000; also: plate controls were buffer without enzyme for full effect and enzyme alone for no effect
BoNT F protease – blocks Botulinum neurotoxin F light chain protease; Multiplex microsphere protease cleavage assay, flow cytometry; inhibition, % at 10 µM; hit rate 0.22% among 360,000; AID 588497; in the data active = inhibition above about 35%, passing the limit was not always enough; inconclusive = no clear call, values can overlap the other calls; also: plate controls were buffer without enzyme for full effect and enzyme alone for no effect
Autofluor counter – counter-screen for toxin protease inhibitors: compound fluorescence; compound autofluorescence counterscreen, microsphere flow cytometry; hits give high values; fluorescence intensity (no concentration beside the values); hit rate 3.1% among 360,000; in the data active = fluorescence intensity above about 16000; inconclusive = no clear call, values can overlap the other calls
BJeLR viability – kills HRASV12-expressing BJeLR cells; BJeLR (HRASV12) viability, CellTiter-Glo ATP luminescence, 48 h; inhibition, % (test concentration not listed); hit rate 0.17% among 300,000; AID 1554; in the data active = inhibition above about 50%; inconclusive = no clear call, values can overlap the other calls
Numbers without * were called inactive; i = inactive; ? = inconclusive; nt = no result given. Rule as the data show it, unless noted: active = inhibition above about 30%; inconclusive = no clear call, values can overlap the other calls; inactive = below that.

SMILES	BoNT A protease	Vc quorum ag	Anthrax LF prot	BoNT F protease	Autofluor counter	BJeLR viability
O=C(NCc1nnnn1-c1ccc(F)cc1)c1cc2ccccc2o1	0	-3	-1	-9	3696	nt
Cc1cc(NC(=O)c2cc(-c3ccccc3)on2)n(-c2ccccc2)n1	1	4	-8	16	4140	-14
CCCCNC(=O)C(=O)Nc1ccc2c(c1)N(S(=O)(=O)c1cccs1)CCC2	0	0	0	-3	3868	nt
Nc1cc2c(cc1Cl)N(Cc1ccccc1)C(=O)CO2	1	i	-2	-3	6720	nt
O=S1(=O)CCN(C2CCCCCC2)CC1	0	i	2	2	3022	nt
O=C(COC(=O)c1cnccn1)NCc1ccccc1	-1	0	1	-4	20877*	-11
CCOC(=O)COn1c(=O)c(-c2ccc(OC)cc2)[n+]([O-])c2ccccc21	2	i	11	4	3189	0
O=C(c1ccc2c(c1)OCCO2)N1CCN(c2ccccn2)CC1	-38	i	-10	-60	17835*	1
COc1ccc(S(=O)(=O)NCc2cccs2)cc1	0	-1	2	-1	21782*	-3
COC(=O)c1ccc(Cn2cnc3c(Cl)ncnc32)cc1	0	-1	-3	4	2846	nt
COCCNC(=O)C1(C)CCCN(C(=O)c2ccco2)C1 (configuration not stated)	0	i	-2	-1	3763	nt
Cc1ccc(-n2c3c(cc(C(=O)N4CCN(C)CC4)c2=O)C(=O)CC(C)(C)C3)cc1	0	0	-6	9	9464	-8
CCSc1nc2c(c(=O)[nH]c(=O)n2C)n1CC(O)COc1ccccc1C (configuration not stated)	-1	i	-4	1	20886*	2
CCN1CCN(CCNC(=O)c2ccc(/C=C3/Sc4ccccc4N(Cc4ccccc4C)C3=O)cc2)CC1	0	-3	-7	-6	6059	76*
CSc1ccc(CN2CCN(S(=O)(=O)Cc3ccccc3)CC2)cc1	-103	i	-28	-165	27972*	10
CC(=O)OC[C@@H]1CN(Cc2ccccc2)C[C@H](n2cnc3c(NC4CCC4)ncnc32)O1	0	0	1	-1	3738	nt
COc1ccc(OC)c(NC(=O)C2CCN(c3ncccn3)CC2)c1	1	i	-4	-1	19922*	nt
CC(C)C[C@@H]1Cc2[nH]c(=S)[nH]c(=O)c2[C@H](C)O1	0	nt	0	6	6031	nt
CCOc1ccc2nc(N3CCOCC3)nc(C)c2c1	1	i	5	1	5871	10
CCc1nc(Nc2ccc3c(c2)OCCO3)c2oc3ccccc3c2n1	-3	-1	-4	-8	17390*	-7
Cc1cc(C(=O)CN(Cc2ccc(F)cc2)S(=O)(=O)c2ccc3c(c2)OCCO3)c(C)n1C	?	0	-3	-4	20608*	-3
O=C(N[C@H](CO)Cc1ccccc1)[C@H]1O[C@@H](n2ccc(=O)[nH]c2=O)[C@H](O)[C@@H]1O	0	nt	8	7	4236	nt
CCOC(=O)c1sc(NC(=O)CSc2nc3c(cc2C#N)CCCCCC3)c(C#N)c1C	?	0	-1	-9	17520*	14
C=CCC(NC(C)c1ccccc1)c1ccco1 (configuration not stated)	0	0	1	-3	16630*	7
Cc1ccc(NC(=O)c2ccc(-n3cccn3)c([N+](=O)[O-])c2)cc1	0	i	-1	-1	16419*	-6
SMILES	BoNT A protease	Vc quorum ag	Anthrax LF prot	BoNT F protease	Autofluor counter	BJeLR viability
Cc1cc(Br)cn2c(Cc3ccsc3)c(C(C)(C)C)nc12	8	nt	15	-10	5647	nt
COc1cc(C=C(C(C)=O)C(C)=O)ccc1O	1	0	0	18	3454	9
Cc1cccc(C(=O)N2CCC(C)(C(=O)NS(=O)(=O)C3CC3)C2)c1C (configuration not stated)	0	-1	1	1	3984	nt
COc1ccc(CN2C(=O)NC3(CCCCC3)C2=O)cc1F	?	i	-1	1	22242*	-3
CCOc1ccc(CCN2C(=S)N([C@@H](Cc3ccc(O)cc3)CN3CCC[C@@H]3CN3C(=S)NC[C@@H]3Cc3ccccc3)C[C@@H]2Cc2ccc(O)cc2)cc1	0	nt	-4	-1	6612	nt
O=C(Cc1csc(N2CCOCC2)n1)N/N=C/c1cccc(O)c1	0	i	0	5	10213	-6
CC(=O)c1nn(-c2ccccc2)cc1C(=O)c1cccc(Br)c1	0	0	-1	2	1907	0
CCOC(=O)c1c(C)c(C(=O)NC(C)COC)c(C)n1CC (configuration not stated)	0	0	-2	-5	10631	-8
CCOC(=O)[C@]12CCC=C1N(Cc1ccc3c(c1)OCO3)C(=O)[C@H](CC(=O)NCCC(C)C)C2	0	nt	-4	2	6092	nt
COc1cccc(-c2nn3c(-c4cccc(C)c4)nnc3s2)c1	-4	i	-4	-7	17527*	6
CCOC(=O)C1CCN(C(=O)CN(c2ccc3c(c2)OCCO3)S(=O)(=O)c2ccccc2)CC1	1	-1	1	2	5585	10
O=C(c1cccc(S(=O)(=O)N2CCOCC2)c1)N1CCCCCC1	-2	i	2	-2	23147*	-6
CCN(C(=O)COc1cc(=O)n(CC)c2ccccc12)c1cccc(Cl)c1	-1	-1	-2	-2	20694*	-3
CCc1ccc(C(C)NC(=O)/C=C/c2ccc(Br)cc2)cc1 (configuration not stated)	-1	-4	-1	2	22674*	3
Cn1c(=O)c2c(nc(Br)n2Cc2ccc3ccccc3c2)n(C)c1=O	?	-6	-2	5	20690*	11
Cc1cc(C)cc(Nc2nc(-c3ccc(S(=O)(=O)N4CCCC4)cc3)cs2)c1	-2	0	-2	-16	1864	8
COc1ccc(-c2noc(C3CCCN(S(=O)(=O)c4cccc(Cl)c4C)C3)n2)cc1OC (configuration not stated)	-2	0	0	-4	17219*	-4
Cc1ccc(NC(=O)CSc2nnc(-c3ccncc3)n2C)cc1C	?	i	-3	-6	20661*	-3
Cc1ccc(C)c(S(=O)(=O)c2c(C)cc(C)nc2Cl)c1	-1	-1	-9	10	3252	-10
CC1(C)OC(=O)C2=C(C[C@@H](C3CCCC3)O[C@H]2c2ccc(Cl)cc2)O1	0	nt	0	2	4177	nt
C=C(C)Cn1c(C2CC(=O)N(Cc3ccccc3)C2)nc2ccccc21 (configuration not stated)	0	0	-4	-4	5104	-7
COc1cc(C(=O)N(Cc2ccco2)Cc2cc3ccccc3[nH]c2=O)cc(OC)c1OC	?	i	-1	-4	23180*	-9
CCC(=O)N1CCN(c2ccc(Cl)cc2NC(=O)c2ccc(N3CCCC3)c([N+](=O)[O-])c2)CC1	5	0	-8	4	18754*	17
CNC(=O)c1nc(C)n(-c2cc(Cl)cc(Cl)c2)n1	-1	0	2	-5	6044	1
COc1cccc(/C(O)=C2\C(=O)C(=O)N(c3ccccn3)C2c2cccc(OC)c2OC)c1 (configuration not stated)	1	-1	0	1	21089*	0
